From PubChem BioAssay AID624255 (Broad Institute, 2012) come the findings set out here.

Where “and” joins values, the source holds several entries; their conditions need not be identical. Equal entries are not always repeated. In all, about 77,000 compounds went through this assay and about 4,600 (6%) were called active. Another 1% or so got no clear call; they are omitted.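 The calls were made as follows: active = mean inhibition above about 93%, with at least 55% of replicates each passing it (limit read from the data, passing the limit was not always enough); inconclusive = only one of those two conditions holds; inactive = neither condition holds.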 The sample as a whole holds a higher share of actives than the screen did.

What is called inhibition is the drop in the measured response relative to a control, in per cent.

The nature of this assay: growth inhibition of T. cruzi in host fibroblasts – cell-based, beta-gal Tulahuen parasites, NIH3T3 host, luminescence, primary screen (AID 624255). The following applies: T. cruzi beta-gal in NIH3T3, GalScreen luminescence, 90 h; at 8.34 µM; hits give high values.
As to `CS(=O)(=O)N1CCCCN2[C@@H](CO)[C@@H](c3ccc(Br)cc3)[C@@H]2C1`, the inhibition is -42.1% (inactive).

`COc1ccc(CN(C)C[C@H]2Oc3ccc(NS(=O)(=O)c4ccc(Cl)cc4)cc3CC(=O)N([C@@H](C)CO)C[C@H]2C)cc1`: the inhibition was 96.7% (active).

In the case of `COCC(=O)N(C)C[C@H]1[C@@H](c2ccc(-c3cccnc3)cc2)[C@H](CO)N1C(C)=O`, the inhibition is 84.3% (inactive).

Consider `CC(C)NC(=O)N(C)C[C@H]1OCCCC[C@H](C)Oc2ccc(NS(=O)(=O)c3ccc(Cl)cc3)cc2C(=O)N([C@@H](C)CO)C[C@H]1C`, for which the inhibition is -6.73% (inactive).

In the case of `C[C@H]1CN([C@@H](C)CO)C(=O)c2cc(NC(=O)Nc3ccc4c(c3)OCO4)ccc2O[C@@H]1CN(C)Cc1ccc(Oc2ccccc2)cc1`, the inhibition was 119% (active).

With `CCC(=O)N1CC[C@@H]2[C@@H](CO)N(C)c3ccc(-c4cccc(OC)c4)cc3[C@@H]21`, the inhibition is 104% (active).

Turning to `C[C@H](CO)N1C[C@H](C)[C@@H](CN(C)Cc2ccccc2)Oc2ccc(NC(=O)Nc3ccc4c(c3)OCO4)cc2C1=O`, the inhibition is 8.73% (inactive).

Turning to `C[C@H]1CN([C@@H](C)CO)C(=O)CCCn2cc(nn2)CO[C@@H]1CN(C)S(=O)(=O)c1ccc(-c2ccccc2)cc1`, the inhibition is 3.26% (inactive) and 11.9% (inactive).

As for `Cc1cccc(-c2ccc([C@@H]3[C@H](CO)N4CCCCN(Cc5ccncc5)C[C@@H]34)cc2)c1`, the inhibition was 92% (inactive).

Consider `COc1cccc(NC(=O)C[C@H]2CC[C@@H]3[C@H](COc4ccc(NC(C)=O)cc4C(=O)N3C)O2)c1`, for which the inhibition is -37.9% (inactive).

In the case of `C[C@@H]1CN([C@@H](C)CO)S(=O)(=O)c2ccc(C#CCN(C)C)cc2O[C@@H]1CN(C)C(=O)CC1CC1`, the inhibition was 27.9% (inactive).

For the compound `C[C@@H]1CN([C@@H](C)CO)C(=O)c2cc(C#Cc3ccccc3)cnc2O[C@H]1CN(C)C(=O)c1ccccn1`, the inhibition was 108% (active).

Take `O=C(C[C@@H]1C[C@@H]2c3cc(NC(=O)NC4CCCC4)ccc3O[C@@H]2[C@@H](CO)O1)NCc1ccccc1`: the inhibition is 52.2% (inactive).

On to `Cc1ccc(S(=O)(=O)N2C[C@H](O)COC[C@H]3O[C@H](CC(=O)N[C@H]4CCN(Cc5ccccc5)C4)CC[C@@H]32)cc1`, for which the inhibition is -33.7% (inactive).

On to `COc1ccc(NC(=O)Nc2ccc3c(c2)C(=O)N([C@@H](C)CO)C[C@H](C)[C@@H](CN(C)Cc2ccc4c(c2)OCO4)O3)cc1`, for which the inhibition was 31.2% (inactive).

Consider `CCCNC(=O)[C@@H]1[C@@H](CO)[C@@H]2Cn3c(cccc3=O)[C@H]1N2C(=O)Nc1cc(F)ccc1F`, for which the inhibition was 81.1% (inactive).

Turning to `C[C@H]1CN([C@@H](C)CO)C(=O)c2cc(-c3cccc(F)c3)cnc2O[C@@H]1CN(C)S(C)(=O)=O`, the inhibition is 36.8% (inactive).
